Shown are actives, neighbours in structure and some others; about 12% of the full set was active somewhere.
G9a block = qHTS Assay for Inhibitors of Histone Lysine Methyltransferase G9a; AID 504332, 2011; Histone-lysine N-methyltransferase EHMT2 (Homo sapiens), Q96KQ7; Potency, µM (top dose mostly 102 µM), hits mostly inhibitors; G9a H3K9 monomethylation, AlphaScreen, 2 h; 350,000 compounds, 8.8% hits; further: nearly all actives have a fitted effect of over 75% in size
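Compounds were preincubated with 20 nM G9a for 15 min, after which biotinylated H3K9 peptide (500 nM) and SAM (20 uM) started a 2 h room-temperature reaction. Monomethylated product was quantified by antibody-based AlphaScreen chemiluminescence.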
JMJD2A Tudor = qHTS Assay for Inhibitors of JMJD2A-Tudor Domain. Lysine-specific demethylase 4A (Homo sapiens), O75164. AlphaScreen JMJD2A-Tudor / H3K4me3 peptide binding. Potency, µM (series often up to 114 µM), hits mostly inhibitors. 390,000 compounds, 4.4% hits. AID 504339, 2011; further: nearly all actives have a fitted effect of over 50% in size
BAZ2B block = qHTS Assay for Inhibitors of BAZ2B | Bromodomain adjacent to zinc finger domain protein 2B (Homo sapiens), Q9UIF8 | AlphaScreen BAZ2B-H3K14Ac peptide displacement | Potency, µM (titrated, usually from 114 µM), actives largely listed as inhibitors | 360,000 compounds, 4.4% hits | AID 504333, 2011; further: nearly all actives have a fitted effect of over 60% in size
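Protein-peptide AlphaScreen: BAZ2B 50 nM, b-H3K14Ac 50 nM, 1x PBS pH 7.4 + 0.01% Tween-20. Preincubation 30 min RT; cpd 30 min RT (top 110 uM); beads 20 min RT, light-protected.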
Sfp PPTase inh = qHTS Assay for Inhibitors of Bacillus subtilis Sfp phosphopantetheinyl transferase (PPTase); 4'-phosphopantetheinyl transferase ffp (Bacillus subtilis), Q9F4F7; Potency, µM, actives largely listed as inhibitors; 310,000 compounds, 3.5% hits; AID 1490, 2009; Biochemical Sfp PPTase activity, qHTS;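 further: the enzyme is Sfp with the accession as filed and its product quenches rhodamine fluorescence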
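With Hepes-Na pH 7.6 buffer containing 10 mM MgCl2, Sfp (15 nM) modified BHQ-2-YbbR (12.5 uM) using rhodamine-CoA (5 uM). Two reads 30 minutes apart at 525/598 nm yielded each well's rate.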
HP1b binding inh = HTS for Inhibitors of HP1-beta Chromodomain Interactions with Methylated Histone Tails | Chromobox protein homolog 1 (Homo sapiens), P83916 | AlphaScreen HP1-beta / biotin-H3K9me3 peptide binding | Potency, µM (doses to about 114 µM), usual class: inhibitors | 390,000 compounds, 0.56% hits; further: nearly all actives have a fitted effect of over 70% in size
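AlphaScreen: HP1-beta (50 nM) preformed 30 min with biotin-H3(1-18)K9me3 peptide (50 nM) in PBS pH 7.4, 0.01% Tween-20. Compound added for 30 min at RT, then streptavidin donor/nickel chelate acceptor beads (10 ug/mL) for 30 min.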
Of the large screens only hits and unclear results are named; the others gave an inactive call. The call rests on the fitted dose curve; in most records, active means well fitted curve in the direction sought with a large enough effect; inconclusive means small, poorly fitted or top-dose-only effect, or another doubt; inactive means no such curve, though single readings can be large; an effect the other way counts as inactive or inconclusive.

CCN(CC)c1ccc(C(=C2C=CC(=[N+](CC)CC)C=C2)c2ccccc2)cc1	JMJD2A Tudor 16µM, Sfp PPTase inh inconclusive, HP1b binding inh 10µM (no result: G9a block, BAZ2B block)
CC(=O)Nc1cccc(/C(C)=N\NC(=O)c2ccc(Cn3nc([N+](=O)[O-])c(Cl)c3C)o2)c1	JMJD2A Tudor 50µM
COc1ccc(-n2c(C)cc(/C=C3\C(=N)N4N=C(CC(=O)N5CCOCC5)SC4=NC3=O)c2C)cc1	BAZ2B block 45µM
COc1ccc(-c2nc3c(c4c2C[C@H](c2ccccc2)OC4)CN(S(=O)(=O)c2ccc4c(c2)OCCN4C)CC3)c(C)c1	none (no result: G9a block, JMJD2A Tudor, BAZ2B block, HP1b binding inh)
COc1ccc2c(c1)C=C(CN1CCN(Cc3ccccc3C)C(CCO)C1)CO2 (configuration not stated)	G9a block inconclusive, JMJD2A Tudor 50µM, BAZ2B block inconclusive
S=c1[nH]nc(COc2ccc(Cl)cc2)n1Cc1ccccc1	G9a block inconclusive
OC[C@H]1O[C@@H](OC[C@H]2O[C@@H](O)[C@H](O)[C@@H](O)[C@@H]2O)[C@H](O)[C@@H](O)[C@@H]1O	none (no result: G9a block, JMJD2A Tudor, BAZ2B block, HP1b binding inh)
COc1ccccc1OCc1n[nH]c(=S)n1Cc1ccccc1	G9a block 12.6µM, JMJD2A Tudor 31.6µM
COc1ncc2nc(-c3cn(C)c4ccccc34)c(=O)n(Cc3ccc(F)cc3)c2n1	none (no result: JMJD2A Tudor, BAZ2B block, HP1b binding inh)
COc1ccc(C(=O)c2ccc([N+](=O)[O-])cc2Cl)cc1	JMJD2A Tudor 56.2µM, BAZ2B block inconclusive, HP1b binding inh inconclusive (no result: G9a block)
CS(=O)(=O)Nc1cccc(-c2nc(N3CCOCC3)c3ccccc3n2)c1	none (no result: G9a block, JMJD2A Tudor, BAZ2B block, HP1b binding inh)
CC(=O)NC(=S)NNC(=O)C(c1ccccc1)c1ccccc1	G9a block 11µM, JMJD2A Tudor inconclusive
CCC(=O)N1CCc2cc(Br)cc(S(=O)(=O)CCC(=O)N(CC)CC)c21	none
N#C/C(=C\c1ccc(OCc2ccc(F)cc2)cc1)C(=O)Nc1cccc(C(=O)O)c1	BAZ2B block 79.4µM
O=C1/C(=C/c2ccccc2)SC(=S)N1CC(=O)N1CCCCC1c1cccnc1 (configuration not stated)	G9a block 40µM, JMJD2A Tudor 35µM, BAZ2B block 32µM
COc1ccc(C(=O)NCCCc2ccccc2)cc1OC	none
CCOC(=O)CCNC(C)C1COc2ccccc2O1 (configuration not stated)	G9a block 2.2µM, JMJD2A Tudor 2.8µM
Cc1nnc(N/N=C/c2ccco2)n1N	JMJD2A Tudor 25µM
Cc1ccc(S(=O)(=O)c2c(N)n(CCN3CCOCC3)c3nc4ccccc4nc23)cc1C	none
C=CCNC(=S)Nc1ccc2nsnc2c1	none
CC1CC[C@@]2(C(=O)O)CCC3(C)C(=CCC4[C@]5(C)CC(O)C(O)[C@](C)(CO)C5C(O)C[C@@]43C)C2C1C (some centres not stated)	none (no result: JMJD2A Tudor, BAZ2B block, HP1b binding inh)
CCCCC1=CC2=C(c3ccco3)C(=O)C(C)(OC(=O)c3ccc(OC)cc3)C(=O)C2=CN1CCOC (configuration not stated)	G9a block inconclusive, JMJD2A Tudor inconclusive, BAZ2B block 39.8µM
Cc1ccc(CN2CCN(/N=C/c3cc(Br)cc(Br)c3O)CC2)c(C)c1	G9a block 40µM
Fc1ccc(-n2c(=S)[nH]c3cccnc32)cc1	JMJD2A Tudor 16µM, Sfp PPTase inh 28µM, HP1b binding inh 71µM (no result: G9a block)
O=C(CCSc1ccccc1)Nc1ccc(S(=O)(=O)N2CCOCC2)cc1	BAZ2B block 56µM
COc1ccc(CCNC(=O)C2CCCN2S(=O)(=O)c2cccc3nsnc23)cc1OC (configuration not stated)	none
O=C(CCNS(=O)(=O)c1ccccc1)OCC(=O)c1ccc[nH]1	G9a block 50µM (no result: Sfp PPTase inh)
NC(=O)Nc1ccc(Oc2ncc(C(F)(F)F)cc2Cl)cc1	JMJD2A Tudor inconclusive
O=C(c1cccc(F)c1)N1CCC2(CC1)CCN(c1ccc(-c3ccccc3)cc1)CC2	none (no result: JMJD2A Tudor, BAZ2B block, HP1b binding inh)
CCCCCCN=CC1=C(O)CC(C)(C)CC1=O	none
COc1ccccc1C(=O)/C=C/c1ccc(N2CCCCC2)c([N+](=O)[O-])c1	G9a block 13µM, JMJD2A Tudor 8.9µM, BAZ2B block 6.3µM, HP1b binding inh 32µM
CN1C(c2ccc(F)cc2)=CS/C1=C(/C#N)c1nnc(N2CCOCC2)n1-c1ccccc1	G9a block inconclusive
Cc1ccccc1NC(=O)Cn1c(O)c(N=NC(=O)c2ccccc2O)c2ccccc21	G9a block inconclusive, BAZ2B block 63.1µM
O=C(N/N=C/c1ccc(Cl)cc1Cl)c1ccc2nc[nH]c2c1	G9a block 71µM
O=C(N/N=C/c1ccccn1)c1ccc(Br)o1	BAZ2B block 70.8µM, Sfp PPTase inh 17.8µM
O=[N+]([O-])c1cc([N+](=O)[O-])c2cc3ccccc3nc2c1	G9a block inconclusive, BAZ2B block inconclusive
Cc1cccc(-n2cc[nH]c2=S)c1	G9a block 2.82µM, JMJD2A Tudor 5.62µM, Sfp PPTase inh 56.2µM
CCN(CC)S(=O)(=O)c1cccc(C(=O)NCCCn2ccnc2)c1	G9a block 56.2µM
COc1cc(-c2oc3ccc(C)cc3c(=O)c2O)cc(OC)c1OC	none (no result: Sfp PPTase inh)
CCCCCC(=O)N1c2ccccc2C(C)(c2ccccc2)CC1(C)C (configuration not stated)	none (no result: Sfp PPTase inh)
